Measurements taken from PubChem BioAssay.
Where “and” joins values, the source holds several entries; their conditions need not be identical. Identical values can stand only once. Calls of active or inactive are those of the source.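 Rule for the calls, unless noted: active = compounds whose cell count with miR-34 switched on is under 0.7 times the count with it off; inactive = the rest.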

Tests used:
[1] = P. berghei load reduction in hepatocytes – cell-based, HepG2, luciferase luminescence, HepG2 viability, primary screen (AID 624349; in the data active = parasite load remaining mostly below about 12%, no sharp cut-off; inactive = mostly above about 10%;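 note: 100% = mean of DMSO negative control wells on the same plate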); details: P. berghei liver stage in HepG2, luciferase luminescence, concentration not given here; parasite load remaining: stronger effect = lower value; viability: measured here: HepG2 viability without parasites
[2] = Wnt pathway potentiators raising nuclear beta-catenin – imaging, WNT3A-conditioned medium, mouse C2C12, NPC library, primary screen (AID 1117326; in the data active = nuclear beta-catenin stimulation mostly above about 4.2%, no sharp cut-off; inactive = mostly below about 10%); details: stronger effect = higher value
[3] = stimulators of insulin release from INS-1E, primary screen, cell-based, 5 mM glucose, NPC library (AID 1117329;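 active = compound raises insulin release from rat beta cells at 5 mM glucose, no numeric limit stated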); details: rat INS-1E insulin secretion, at 10 µM, stronger effect = higher value
[4] = growth inhibition of GSK3B-pretreated HCT116 cells – cell-based, CellTiter-Glo, 0.2 to 20 µM (AID 1117336;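 active = compounds lowering colon cancer cell viability after pretreatment blocking the GSK3B kinase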); details: HCT116 viability after GSK3B inhibitor, at 20 µM, stronger effect = higher value
[5] = inhibition of endothelial tube formation, primary screen, imaging, VEGF stimulated, CD31 staining, tube area, NPC library (AID 1117340;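 active = compound that reduces growth-factor-driven endothelial tube area in a mixed cell culture, no cutoff stated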); details: VEGF-stimulated ADSC/ECFC co-culture, at 10 µM, stronger effect = higher value
[6] = GLP1 release stimulators, primary, NCI-H716, NPC library (AID 1117341;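 active = compound raises GLP1 secretion from the human gut endocrine cells, with no numeric limit stated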); details: NCI-H716 cells, at 10 µM, stronger effect = higher value
[7] = HCT116 colon cancer cell growth inhibition, primary screen, CellTiter-Glo luminescence, NPC library (AID 1117342;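 active = compounds that lower survival of HCT116 colon cancer cells in the luminescence readout, no numeric limit stated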); details: at 20 µM (top of the series)
[8] = reduced SW480 viability measured with CellTiter-Glo, NPC library, primary (AID 1117343;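 active = compounds that lower viability of the colon cancer cells in the luminescence readout, with no numeric limit stated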); details: CellTiter-Glo luminescence; at 20 µM (top of the series) unless noted
[9] = NPC library primary testing for decreased DLD-1 cell viability via CellTiter-Glo (AID 1117346;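 active = compounds that lower survival of DLD-1 colon cancer cells in the luminescence readout, no cutoff given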); details: DLD-1 viability, CellTiter-Glo luminescence; at 20 µM (top of the series)
[10] = EMT-state selective cytotoxicity in co-culture – imaging, PC-3E GFP, TEM4-18 mCherry, primary screen (AID 1345086;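 active = compounds killing one labelled cell type while sparing the other, by normalised counts and ratio limits, not self-fluorescent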;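 for all read-outs here: cells exposed to compound for 72 h before imaging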;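 for red/green cell ratio (normalised): normalised mesenchymal count divided by normalised epithelial count so high means epithelial killing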); details: PC-3E GFP / TEM4-18 mCherry co-culture, imaging cell counts, at 1 µM; for red/green cell ratio (normalised): actives lie on both sides, counts scaled to control wells, 1 = unselective
[11] = viability loss with induced miR-34 in A549 – imaging, A549 dox-inducible miR-34, nuclei and caspase counts, primary screen (AID 1347080); details: A549 miR-34 inducible, Hoechst nuclei count, 48 h
[12] = MELAS cybrid and Rieske KO viability enhancers – cell-based, MELAS cybrids, Rieske KO mouse fibroblasts, CellTiter-Glo, primary screen (AID 1508586;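 active = mean z-score across replicates of 1.96 or higher in either the MELAS or the Rieske mutant cell line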;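 note: z relative to plate mean and SD of compound and empty wells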); details: low glucose
[13] = target: NAD(+) hydrolase SARM1 (Homo sapiens) (UniProt Q6SZW1); assay: blocking NAD cleavage by SARM1 SAM-TIR – cell lysate, NAD-Glo luminescence (AID 1508614;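 active = compound whose remaining NAD level is above about 45 nM, limit read from the data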;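 note: higher remaining NAD means stronger inhibition of SARM1 NADase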); details: SAM-TIR HEK293T lysate NADase, at 1 µM, stronger effect = higher value
[14] = compounds altering viability of human ES cells (AID 493140; call rule not given here;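 note: cells exposed to compounds for four days before counting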); details: human embryonic stem cell survival screen; stronger effect = higher value
[15] = measured here: epithelial PC-3E GFP cell survival
[16] = measured here: mesenchymal TEM4-18 mCherry cell survival
[17] = stronger effect = lower value, cell number ratio, induced over uninduced
[18] = measured here: relative caspase fold change +Dox/-Dox
[19] = measured here: total cells with miR-34 induction, stronger effect = lower value
[20] = measured here: total cells without miR-34 induction
[21] = MELAS cybrid survival, CellTiter-Glo 48 h, stronger effect = higher value
[22] = Rieske KO mouse fibroblast survival, CellTiter-Glo 72 h

Chain of NAD(+) hydrolase SARM1 (Homo sapiens) (Q6SZW1 whole entry, looked up): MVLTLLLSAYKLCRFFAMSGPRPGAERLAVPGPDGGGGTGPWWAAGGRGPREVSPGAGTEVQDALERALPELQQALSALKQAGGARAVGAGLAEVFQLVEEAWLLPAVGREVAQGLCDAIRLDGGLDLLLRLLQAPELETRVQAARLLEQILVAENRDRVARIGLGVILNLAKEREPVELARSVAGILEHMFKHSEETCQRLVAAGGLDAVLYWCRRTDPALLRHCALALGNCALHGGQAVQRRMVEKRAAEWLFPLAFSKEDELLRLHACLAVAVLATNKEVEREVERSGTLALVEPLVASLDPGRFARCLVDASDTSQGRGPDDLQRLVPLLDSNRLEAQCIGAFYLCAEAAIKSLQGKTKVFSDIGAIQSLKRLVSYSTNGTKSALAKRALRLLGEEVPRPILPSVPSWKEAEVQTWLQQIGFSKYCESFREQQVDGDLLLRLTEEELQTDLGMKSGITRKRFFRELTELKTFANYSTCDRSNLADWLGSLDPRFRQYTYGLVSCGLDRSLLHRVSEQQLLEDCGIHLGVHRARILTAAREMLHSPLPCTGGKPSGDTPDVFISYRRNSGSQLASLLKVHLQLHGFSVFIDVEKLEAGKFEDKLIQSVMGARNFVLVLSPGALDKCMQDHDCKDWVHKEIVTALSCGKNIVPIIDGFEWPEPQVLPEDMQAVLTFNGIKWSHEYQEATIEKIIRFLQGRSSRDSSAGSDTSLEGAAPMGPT

Compound: O=C1OC(CN2CCOCC2)CN1/N=C/c1ccc([N+](=O)[O-])o1 (centres undefined)
- parasite load remaining [1]: 37.8% (inactive)
- viability [1]: 89.8%
- nuclear beta-catenin stimulation ([2]; at 10 µM): 1.3% (inactive)
- nuclear beta-catenin stimulation ([2]; stimulation, at 2 µM): 3.6%
- insulin secretion stimulation [3]: -1.4% (inactive)
- viability decrease [4]: 31.8% (inactive)
- tube area decrease [5]: -4.4% (inactive)
- GLP1 secretion stimulation [6]: -0.3% (inactive)
- inhibition of viability [7]: 24.6% (inactive)
- viability decrease (inhibition) [8]: 22% (inactive)
- viability decrease (inhibition) [9]: -32.5% (inactive)
- red/green cell ratio (normalised) [10]: 1.05 (inactive)
- normalised cell number [10, 15]: 1.05
- normalised cell number [10, 16]: 1.1
- fold change [11, 17]: 0.949 (inactive) and 0.857 (inactive)
- fold change [11, 18]: 0.904 and 1.34
- cell count [11, 19]: 8490 and 8240
- cell count [11, 20]: 8940 and 9610
- z-score [12, 21]: -1.3 (inactive)
- z-score [12, 22]: -1.11
- remaining NAD [13]: 10 nM (inactive)

Compound: [O-][n+]1cccc(CO)c1
- nuclear beta-catenin stimulation ([2]; at 10 µM): -0.4% (inactive)
- nuclear beta-catenin stimulation ([2]; stimulation, at 2 µM): 0.6%
- insulin secretion stimulation [3]: 2.1% (inactive)
- viability decrease [4]: -35% (inactive)
- tube area decrease [5]: 18.7% (inactive)
- GLP1 secretion stimulation [6]: -4.1% (inactive)
- inhibition of viability [7]: 1.43% (inactive)
- viability decrease (inhibition) [8]: -11.9% (inactive)
- viability decrease (inhibition) [9]: -6% (inactive)
- red/green cell ratio (normalised) [10]: 0.9 (inactive)
- normalised cell number [10, 15]: 1.13
- normalised cell number [10, 16]: 1.02
- fold change [11, 17]: 0.861 (inactive)
- fold change [11, 18]: 0.917
- cell count [11, 19]: 7710
- cell count [11, 20]: 8950
- remaining NAD [13]: 10 nM (inactive)

Compound: CCOc1ccc(NC(=O)CC(C)O)cc1 (centres undefined)
- nuclear beta-catenin stimulation ([2]; at 10 µM): -2.6% (inactive)
- nuclear beta-catenin stimulation ([2]; stimulation, at 2 µM): 0.2%
- insulin secretion stimulation [3]: 0.2% (inactive)
- viability decrease [4]: -0.1% (inactive)
- tube area decrease [5]: 4.3% (inactive)
- GLP1 secretion stimulation [6]: -3.3% (inactive)
- inhibition of viability [7]: 1.4% (inactive)
- viability decrease (inhibition) [8]: -2.6% (active)
- viability decrease (inhibition) [9]: -15.7% (inactive)
- red/green cell ratio (normalised) [10]: 1.16 (inactive)
- normalised cell number [10, 15]: 0.83
- normalised cell number [10, 16]: 0.96
- fold change [11, 17]: 0.956 (inactive)
- fold change [11, 18]: 0.822
- cell count [11, 19]: 9180
- cell count [11, 20]: 9600
- remaining NAD [13]: 10 nM (inactive)

Compound: NS(=O)(=O)c1ccc(C(=O)O)cc1
- nuclear beta-catenin stimulation ([2]; at 10 µM): 1.5% (inactive)
- nuclear beta-catenin stimulation ([2]; stimulation, at 2 µM): 1.6%
- insulin secretion stimulation [3]: -0.4% (inactive)
- viability decrease [4]: 15.4% (inactive)
- tube area decrease [5]: -32.8% (inactive)
- GLP1 secretion stimulation [6]: 2.9% (inactive)
- inhibition of viability [7]: -10.4% (inactive)
- viability decrease (inhibition) [8]: 21.5% (inactive)
- viability decrease (inhibition) [9]: 3.9% (inactive)
- red/green cell ratio (normalised) [10]: 0.82 (inactive)
- normalised cell number [10, 15]: 1.25
- normalised cell number [10, 16]: 1.03
- fold change [11, 17]: 0.907 (inactive)
- fold change [11, 18]: 1.07
- cell count [11, 19]: 8630
- cell count [11, 20]: 9520
- remaining NAD [13]: 10 nM (inactive)

Compound: O=S(=O)(O)c1cc(I)c(O)c2ncccc12
- nuclear beta-catenin stimulation ([2]; at 10 µM): -0.8% (inactive)
- nuclear beta-catenin stimulation ([2]; stimulation, at 2 µM): -0.5%
- insulin secretion stimulation [3]: -0.3% (inactive)
- viability decrease [4]: 62.2% (active)
- tube area decrease [5]: -5.5% (inactive)
- GLP1 secretion stimulation [6]: -2.6% (inactive)
- inhibition of viability [7]: 41% (inactive)
- viability decrease (inhibition) [8]: 77.9% (active)
- viability decrease (inhibition) [9]: 53.4% (active)
- red/green cell ratio (normalised) [10]: 1 (inactive)
- normalised cell number [10, 15]: 1.1
- normalised cell number [10, 16]: 1.11
- fold change [11, 17]: 1.07 (inactive)
- fold change [11, 18]: 0.778
- cell count [11, 19]: 5970
- cell count [11, 20]: 5570
- remaining NAD [13]: 10 nM (inactive)

Compound: CC(=O)c1ccc2c(c1)N(CCCN1CCC(CCO)CC1)c1ccccc1S2
- survival [14]: 3.92 (inactive)
- parasite load remaining [1]: 69.8% (inactive)
- viability [1]: 79.8%
- nuclear beta-catenin stimulation ([2]; at 10 µM): 3% (inactive)
- nuclear beta-catenin stimulation ([2]; stimulation, at 2 µM): 0.4%
- insulin secretion stimulation [3]: 1.7% (inactive)
- viability decrease [4]: 78.7% (active)
- tube area decrease [5]: 3.9% (inactive)
- GLP1 secretion stimulation [6]: -6.7% (inactive)
- inhibition of viability [7]: 77.2% (active)
- viability decrease (inhibition) [8]: 85.4% (active)
- viability decrease (inhibition) [9]: 60% (active)
- red/green cell ratio (normalised) [10]: 1.13 (inactive)
- normalised cell number [10, 15]: 0.92
- normalised cell number [10, 16]: 1.04
- fold change [11, 17]: 0.911 (inactive)
- fold change [11, 18]: 0.592
- cell count [11, 19]: 8130
- cell count [11, 20]: 8930
- z-score [12, 21]: -0.364 (inactive)
- z-score [12, 22]: -0.0941
- remaining NAD [13]: 10 nM (inactive)

Compound: CC(=O)N(CC(O)CO)c1c(I)c(C(=O)NCCO)c(I)c(C(=O)NCC(O)CO)c1I (centres undefined)
- nuclear beta-catenin stimulation ([2]; at 10 µM): 9.8% (inactive)
- nuclear beta-catenin stimulation ([2]; stimulation, at 2 µM): 0.7%
- insulin secretion stimulation [3]: 0.3% (inactive)
- viability decrease [4]: -3.3% (inactive)
- tube area decrease [5]: 1.4% (inactive)
- GLP1 secretion stimulation [6]: 2.4% (inactive)
- inhibition of viability [7]: -3.1% (inactive)
- viability decrease (inhibition) [8]: -2.5% (active)
- viability decrease (inhibition) [9]: 0.4% (inactive)
- red/green cell ratio (normalised) [10]: 0.83 (inactive)
- normalised cell number [10, 15]: 1.22
- normalised cell number [10, 16]: 1.02
- fold change [11, 17]: 0.937 (inactive)
- fold change [11, 18]: 0.945
- cell count [11, 19]: 9070
- cell count [11, 20]: 9680
- remaining NAD [13]: 10 nM (inactive)

Compound: CC(=O)Nc1ccc(C(=O)O)cc1
- nuclear beta-catenin stimulation ([2]; at 10 µM): -0.6% (inactive)
- nuclear beta-catenin stimulation ([2]; stimulation, at 2 µM): 0.4%
- insulin secretion stimulation [3]: -1.8% (inactive)
- viability decrease [4]: -11.6% (inactive)
- tube area decrease [5]: -12.7% (inactive)
- GLP1 secretion stimulation [6]: -0.1% (inactive)
- inhibition of viability [7]: -18.3% (inactive)
- viability decrease (inhibition) [8]: 13.7% (inactive)
- viability decrease (inhibition) [9]: 11.3% (inactive)
- red/green cell ratio (normalised) [10]: 1.14 (inactive)
- normalised cell number [10, 15]: 0.87
- normalised cell number [10, 16]: 0.99
- fold change [11, 17]: 0.937 (inactive)
- fold change [11, 18]: 1.06
- cell count [11, 19]: 9250
- cell count [11, 20]: 9880
- remaining NAD [13]: 10 nM (inactive)

Compound: CCCOc1cc(N)ccc1C(=O)OCCN(CC)CC
- survival [14]: 9.5 (inactive)
- parasite load remaining [1]: 77.2% (inactive)
- viability [1]: 75.5%
- nuclear beta-catenin stimulation ([2]; at 10 µM): 0% (inactive)
- nuclear beta-catenin stimulation ([2]; stimulation, at 2 µM): 0.6%
- insulin secretion stimulation [3]: 4.5% (inactive)
- viability decrease [4]: -4.1% (inactive)
- tube area decrease [5]: -15.3% (inactive)
- GLP1 secretion stimulation [6]: -1.7% (inactive)
- inhibition of viability [7]: -3.9% (inactive)
- viability decrease (inhibition) [8]: 4% (inactive)
- viability decrease (inhibition) [9]: -9.1% (inactive)
- red/green cell ratio (normalised) [10]: 1 (inactive)
- normalised cell number [10, 15]: 1.21
- normalised cell number [10, 16]: 1.21
- fold change [11, 17]: 0.973 (inactive)
- fold change [11, 18]: 0.697
- cell count [11, 19]: 9580
- cell count [11, 20]: 9850
- z-score [12, 21]: -0.734 (inactive)
- z-score [12, 22]: -0.617
- remaining NAD [13]: 10 nM (inactive)

Compound: CCCCC(CC)COc1ccc(-c2nc(-c3ccc(OC)cc3)nc(-c3ccc(OCC(CC)CCCC)cc3O)n2)c(O)c1 (centres undefined)
- nuclear beta-catenin stimulation ([2]; at 10 µM): -1% (inactive)
- nuclear beta-catenin stimulation ([2]; stimulation, at 2 µM): 2%
- insulin secretion stimulation [3]: 0.7% (inactive)
- viability decrease [4]: 4.7% (inactive)
- tube area decrease [5]: 2.9% (inactive)
- GLP1 secretion stimulation [6]: -2.3% (inactive)
- inhibition of viability [7]: -5.3% (inactive)
- viability decrease (inhibition) [8]: -1.3% (active)
- viability decrease (inhibition) [9]: -8.3% (inactive)
- red/green cell ratio (normalised) [10]: 0.89 (inactive)
- normalised cell number [10, 15]: 1.25
- normalised cell number [10, 16]: 1.12
- fold change [11, 17]: 0.959 (inactive)
- fold change [11, 18]: 0.849
- cell count [11, 19]: 9430
- cell count [11, 20]: 9840
- remaining NAD [13]: 10 nM (inactive)
